# Test results published in ChEMBL document CHEMBL3988442, “University of Dundee, Small-Polar-MMV Screening Library” (2021).
# For some assays here: Entries with a potency or affinity are not part of this list.
# Legend:
# Design in all cases: scale not given: direction of the effect not stated beside the values
# [1] = biological target: Protein translocase subunit SecA (Escherichia coli (strain K12)) (UniProt P10408); assay: Assay to Identify E. coli SecA ATPase Inhibitors; type: functional; conditions: 30 µM
# Protein translocase subunit SecA (Escherichia coli (strain K12)), sequence (P10408 whole entry): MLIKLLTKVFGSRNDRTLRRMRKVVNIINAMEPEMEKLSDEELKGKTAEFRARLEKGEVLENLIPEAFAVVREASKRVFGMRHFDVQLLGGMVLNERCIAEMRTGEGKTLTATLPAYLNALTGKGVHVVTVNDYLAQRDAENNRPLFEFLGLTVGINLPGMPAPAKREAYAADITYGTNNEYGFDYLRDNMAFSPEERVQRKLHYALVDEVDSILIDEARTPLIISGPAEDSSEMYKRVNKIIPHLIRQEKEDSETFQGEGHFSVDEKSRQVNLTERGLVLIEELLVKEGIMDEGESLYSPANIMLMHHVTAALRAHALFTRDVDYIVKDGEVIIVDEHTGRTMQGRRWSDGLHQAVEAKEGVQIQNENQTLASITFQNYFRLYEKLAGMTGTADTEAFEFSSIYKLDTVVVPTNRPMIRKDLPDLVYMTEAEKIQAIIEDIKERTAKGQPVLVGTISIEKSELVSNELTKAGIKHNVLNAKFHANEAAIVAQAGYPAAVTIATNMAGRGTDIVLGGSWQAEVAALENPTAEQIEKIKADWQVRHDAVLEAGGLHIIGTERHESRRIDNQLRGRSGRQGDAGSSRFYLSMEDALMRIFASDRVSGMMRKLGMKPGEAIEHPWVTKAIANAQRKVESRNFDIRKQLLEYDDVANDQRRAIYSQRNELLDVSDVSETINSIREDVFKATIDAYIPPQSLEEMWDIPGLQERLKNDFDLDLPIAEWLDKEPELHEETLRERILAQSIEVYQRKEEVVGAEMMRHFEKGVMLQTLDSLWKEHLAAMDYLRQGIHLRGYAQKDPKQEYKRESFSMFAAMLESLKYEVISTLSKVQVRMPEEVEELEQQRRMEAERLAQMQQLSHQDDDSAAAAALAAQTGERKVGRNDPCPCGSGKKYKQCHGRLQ
# [2] = biological target: T1, Ubiquitin-activating enzyme e1, putative (Leishmania donovani (strain BPK282A1)) (UniProt E9BSI1); assay: Leishmania donovani Ubiquitin Activating Enzyme (LdE1); type: functional; conditions: 30 µM
# T1 sequence (whole entry): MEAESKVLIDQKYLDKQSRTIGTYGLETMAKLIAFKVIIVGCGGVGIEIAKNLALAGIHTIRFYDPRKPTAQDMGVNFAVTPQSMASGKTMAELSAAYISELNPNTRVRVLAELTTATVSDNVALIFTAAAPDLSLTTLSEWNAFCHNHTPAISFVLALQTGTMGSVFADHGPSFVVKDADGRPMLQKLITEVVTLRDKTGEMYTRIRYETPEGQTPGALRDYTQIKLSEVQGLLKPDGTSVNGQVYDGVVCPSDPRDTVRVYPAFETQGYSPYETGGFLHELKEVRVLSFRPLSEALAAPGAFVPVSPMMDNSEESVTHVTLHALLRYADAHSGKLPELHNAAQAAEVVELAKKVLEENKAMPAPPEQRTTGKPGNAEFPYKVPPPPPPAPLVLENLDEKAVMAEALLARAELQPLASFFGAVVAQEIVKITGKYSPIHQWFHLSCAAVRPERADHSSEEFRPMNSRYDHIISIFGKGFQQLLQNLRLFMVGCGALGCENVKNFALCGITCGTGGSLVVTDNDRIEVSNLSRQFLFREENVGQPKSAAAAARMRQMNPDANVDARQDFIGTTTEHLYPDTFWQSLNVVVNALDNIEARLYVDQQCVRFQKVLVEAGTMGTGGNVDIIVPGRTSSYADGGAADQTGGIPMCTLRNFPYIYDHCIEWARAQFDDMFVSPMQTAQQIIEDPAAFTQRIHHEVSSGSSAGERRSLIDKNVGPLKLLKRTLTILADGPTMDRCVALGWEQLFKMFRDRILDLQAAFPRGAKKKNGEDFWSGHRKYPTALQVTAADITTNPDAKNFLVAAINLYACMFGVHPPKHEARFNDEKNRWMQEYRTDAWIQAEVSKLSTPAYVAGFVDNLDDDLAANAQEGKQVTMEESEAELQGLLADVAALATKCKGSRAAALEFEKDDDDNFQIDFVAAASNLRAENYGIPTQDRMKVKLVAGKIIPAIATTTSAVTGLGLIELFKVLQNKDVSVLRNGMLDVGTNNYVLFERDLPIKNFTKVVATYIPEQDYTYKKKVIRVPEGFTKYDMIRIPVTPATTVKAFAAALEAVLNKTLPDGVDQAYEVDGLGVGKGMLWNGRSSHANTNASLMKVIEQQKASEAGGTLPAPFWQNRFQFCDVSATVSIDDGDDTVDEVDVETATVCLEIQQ
# [3] = biological target: AMP-activated protein kinase, AMPK (Homo sapiens) (UniProt P54646+O43741+P54619+Q9UGJ0+Q9Y478+Q13131+Q9UGI9); assay: AMP-dependent Kinase enzyme assay. An in vitro enzyme assay that detects ADP turnover that is directly proportional to AMPK activity. This uses naive AMPK that is activated during the assay with MK-8722; type: functional; conditions: 30 µM
# [4] = biological target: Sialic acid-binding Ig-like lectin 9 (Homo sapiens) (UniProt Q9Y336); assay: Hs-Siglec9 ALPHAscreen SOP 20170721; conditions: 10 µM
# Sialic acid-binding Ig-like lectin 9 (Homo sapiens), sequence (Q9Y336 whole entry): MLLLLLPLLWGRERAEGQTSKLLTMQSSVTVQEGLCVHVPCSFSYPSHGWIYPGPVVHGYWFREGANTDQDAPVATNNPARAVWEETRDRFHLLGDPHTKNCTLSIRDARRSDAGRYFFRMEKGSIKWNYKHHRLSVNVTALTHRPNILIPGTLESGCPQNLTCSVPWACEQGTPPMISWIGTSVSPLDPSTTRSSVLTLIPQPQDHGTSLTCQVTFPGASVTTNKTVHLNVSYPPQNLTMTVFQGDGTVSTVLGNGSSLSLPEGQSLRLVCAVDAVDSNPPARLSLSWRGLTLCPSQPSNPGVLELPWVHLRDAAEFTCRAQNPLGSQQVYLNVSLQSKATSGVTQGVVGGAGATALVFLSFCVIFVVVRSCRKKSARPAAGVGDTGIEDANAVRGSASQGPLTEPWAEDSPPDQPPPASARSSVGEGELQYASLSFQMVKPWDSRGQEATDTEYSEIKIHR
# Trypanosoma cruzi = assay: Trypanosoma cruzi phosphomannomutase and mannose-1-phosphate guanylyltransferase assay; type: functional; conditions: 10 µM
# [5] = biological target: T2, Arginase-2, mitochondrial (Homo sapiens) (UniProt P78540); assay: in vitro enzyme assay to detect the production of urea directly proportional to the activity of Arginase II; type: functional; conditions: 33.3 µM; also: in the data most compounds retested in dose-response had high values
# T2 sequence (whole entry): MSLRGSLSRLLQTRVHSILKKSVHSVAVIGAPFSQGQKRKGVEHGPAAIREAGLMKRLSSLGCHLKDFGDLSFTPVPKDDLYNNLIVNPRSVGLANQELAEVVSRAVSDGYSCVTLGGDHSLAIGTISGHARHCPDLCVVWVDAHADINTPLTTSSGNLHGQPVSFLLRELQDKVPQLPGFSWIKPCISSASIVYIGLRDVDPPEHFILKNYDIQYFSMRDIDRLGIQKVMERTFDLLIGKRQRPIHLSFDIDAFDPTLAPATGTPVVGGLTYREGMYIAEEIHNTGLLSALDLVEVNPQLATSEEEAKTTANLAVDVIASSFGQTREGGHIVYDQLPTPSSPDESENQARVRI
# [6] = biological target: T3, Proteasome subunit beta (Trypanosoma cruzi) (UniProt O96673); assay: Trypanosoma cruzi proteasome chymotrypsin-like activity (TcProtChymo) assay.; also: in the data most compounds retested in dose-response had high values; type: functional; conditions: 9.37 µM
# T3 sequence (whole entry): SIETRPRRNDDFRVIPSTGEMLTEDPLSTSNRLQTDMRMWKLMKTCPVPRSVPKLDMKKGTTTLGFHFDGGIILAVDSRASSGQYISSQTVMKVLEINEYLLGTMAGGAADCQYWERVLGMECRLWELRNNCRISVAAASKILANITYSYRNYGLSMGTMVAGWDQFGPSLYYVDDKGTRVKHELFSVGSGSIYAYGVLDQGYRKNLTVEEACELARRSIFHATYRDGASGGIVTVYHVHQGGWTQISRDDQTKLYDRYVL
# Homo sapiens = species on record: Homo sapiens; assay: To identify inhibition of the IFN signalling (Jak-Stat) pathway via expression of an eGFP reporter gene under the control of an IFN-stimulated response element (ISRE) containing MxA promoter.; type: functional; conditions: 30 µM
# [7] = biological target: T4, Tyrosyl-tRNA synthetase, putative (Trypanosoma cruzi (strain CL Brener)) (UniProt Q4DSP6); assay: Trypanosoma cruzi tyrosyl tRNA synthetase (TcYRS) _High Tyrosine SOP; type: functional; conditions: 30 µM; also: in the data most compounds retested in dose-response had high values
# T4 sequence (whole entry): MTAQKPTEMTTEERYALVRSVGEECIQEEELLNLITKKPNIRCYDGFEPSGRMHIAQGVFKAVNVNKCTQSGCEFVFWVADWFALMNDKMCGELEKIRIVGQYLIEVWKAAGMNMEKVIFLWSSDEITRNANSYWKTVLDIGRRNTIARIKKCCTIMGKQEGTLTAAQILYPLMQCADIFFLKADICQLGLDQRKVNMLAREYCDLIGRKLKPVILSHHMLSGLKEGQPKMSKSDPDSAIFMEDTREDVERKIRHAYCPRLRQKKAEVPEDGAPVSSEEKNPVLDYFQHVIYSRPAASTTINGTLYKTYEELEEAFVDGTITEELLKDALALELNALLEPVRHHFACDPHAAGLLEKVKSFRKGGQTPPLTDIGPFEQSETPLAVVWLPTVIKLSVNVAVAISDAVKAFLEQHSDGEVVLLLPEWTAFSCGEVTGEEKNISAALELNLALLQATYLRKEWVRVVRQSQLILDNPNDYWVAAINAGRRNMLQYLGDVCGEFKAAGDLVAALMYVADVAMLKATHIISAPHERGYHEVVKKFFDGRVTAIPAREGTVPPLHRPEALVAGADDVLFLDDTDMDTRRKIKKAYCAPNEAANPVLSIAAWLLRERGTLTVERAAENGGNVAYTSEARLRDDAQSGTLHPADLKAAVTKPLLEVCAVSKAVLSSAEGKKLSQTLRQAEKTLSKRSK
# [8] = biological target: T4, Tyrosyl-tRNA synthetase, putative (Trypanosoma cruzi (strain CL Brener)); assay: Trypanosoma cruzi tyrosyl tRNA synthetase (TcYRS) SOP; type: functional; conditions: 30 µM
# [9] = biological target: Chromo domain-containing protein 1 (Saccharomyces cerevisiae (strain ATCC 204508 / S288c) (Baker's yeast)) (UniProt P32657); assay: ScCHD-1 Enzyme Inhibition Assay; type: functional; conditions: 30 µM; also: in the data most compounds retested in dose-response had high values
# Chromo domain-containing protein 1 (Saccharomyces cerevisiae (strain ATCC 204508 / S288c) (Baker's yeast)), sequence (P32657 whole entry, the tested form may be a part): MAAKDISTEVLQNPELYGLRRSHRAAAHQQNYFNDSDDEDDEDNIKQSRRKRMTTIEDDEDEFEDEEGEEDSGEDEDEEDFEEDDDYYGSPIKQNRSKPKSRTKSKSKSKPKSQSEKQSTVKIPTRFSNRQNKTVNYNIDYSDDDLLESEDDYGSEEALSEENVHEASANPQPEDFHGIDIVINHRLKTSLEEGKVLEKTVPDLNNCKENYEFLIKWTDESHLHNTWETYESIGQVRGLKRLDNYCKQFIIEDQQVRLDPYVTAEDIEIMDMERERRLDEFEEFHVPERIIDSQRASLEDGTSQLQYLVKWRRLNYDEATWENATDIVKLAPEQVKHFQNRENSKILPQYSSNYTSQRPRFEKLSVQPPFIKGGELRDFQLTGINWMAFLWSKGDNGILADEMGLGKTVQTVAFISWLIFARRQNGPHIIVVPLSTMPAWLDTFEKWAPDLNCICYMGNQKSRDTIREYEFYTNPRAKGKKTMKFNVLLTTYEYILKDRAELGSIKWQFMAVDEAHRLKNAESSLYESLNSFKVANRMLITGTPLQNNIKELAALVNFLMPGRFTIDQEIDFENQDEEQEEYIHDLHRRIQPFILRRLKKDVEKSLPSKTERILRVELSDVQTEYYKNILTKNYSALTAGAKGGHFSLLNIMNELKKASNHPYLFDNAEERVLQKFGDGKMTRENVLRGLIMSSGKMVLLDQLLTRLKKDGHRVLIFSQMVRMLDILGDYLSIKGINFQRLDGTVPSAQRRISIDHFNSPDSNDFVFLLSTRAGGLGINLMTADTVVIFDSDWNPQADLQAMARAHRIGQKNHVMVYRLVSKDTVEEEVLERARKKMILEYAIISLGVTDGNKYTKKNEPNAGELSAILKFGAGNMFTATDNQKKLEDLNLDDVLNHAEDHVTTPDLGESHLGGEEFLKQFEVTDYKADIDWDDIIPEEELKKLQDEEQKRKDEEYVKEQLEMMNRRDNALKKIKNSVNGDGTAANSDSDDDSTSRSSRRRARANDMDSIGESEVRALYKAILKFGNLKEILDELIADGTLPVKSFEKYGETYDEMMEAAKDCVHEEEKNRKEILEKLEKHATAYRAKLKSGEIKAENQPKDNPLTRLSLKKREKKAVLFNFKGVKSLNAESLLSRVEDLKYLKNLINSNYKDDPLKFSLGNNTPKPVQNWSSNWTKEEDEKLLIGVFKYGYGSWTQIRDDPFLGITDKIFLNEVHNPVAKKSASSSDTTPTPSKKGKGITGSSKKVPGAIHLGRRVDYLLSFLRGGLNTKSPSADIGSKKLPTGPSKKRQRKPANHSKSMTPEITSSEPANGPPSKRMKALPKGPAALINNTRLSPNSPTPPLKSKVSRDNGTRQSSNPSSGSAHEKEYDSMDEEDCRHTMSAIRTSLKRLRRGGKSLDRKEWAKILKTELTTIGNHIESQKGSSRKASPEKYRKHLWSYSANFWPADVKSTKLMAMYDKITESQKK
Structure (SMILES),Percent Effect [1] [%],Percent Effect [2] [%],Percent Effect [3] [%],Percent Effect [4] [%],Percent Effect (Trypanosoma cruzi) [%],Percent Effect [5] [%],Percent Effect [6] [%],Percent Effect (Homo sapiens) [%],Percent Effect [7] [%],Percent Effect [8] [%],Percent Effect [9] [%]
Cc1ccccc1-c1cncc(C2CCN(C)CC2)n1,-3.38,-6.76,8.25,2.29,5.73,-1.62,-0.624,-1.24,5.38,3.9,-11.8
CC(NC(=O)N(C)Cc1ccsc1)c1ccc2c(c1)OCO2 (stereo not given),-2.79,10.5,5,4.83,9.59,-4.21,11,1.31,4.41,19.5,-8.55
CC(C)c1nc2c(n1C)CCN(Cc1nc(-c3cccs3)no1)C2,-5.48,-5.41,8.78,3.18,1.21,-1.66,2.33,0.809,6.93,11,9.28
CCc1nnc(CN2CCN(C(=O)c3cc4ccccc4[nH]3)CC2)o1,-3,-2.6,2.79,2.32,8.91,-1.47,2.83,-20,1.91,2.35,-14.7
Cc1ccc(CN2CC(C(=O)Nc3ccccc3)C3(CCOCC3)C2)s1 (stereo not given),-2.15,8,-1.41,0.774,-0.579,-44.3,11.4,-5.53,3.12,25,-6.22
COc1cc(N2C[C@H]3OCC[C@H]3[C@H](C(=O)NC3CC3)C2)ncn1,-2.33,5.48,-1.57,8.48,2.18,0.399,6.93,0.456,9.38,6.17,-1.62
COCCCN(CCOC)C(=O)Nc1ccc(C)cc1C,-4.88,-7.89,-30.8,-2.12,-2.63,3.55,2.01,-18.5,-2.13,-2.6,6.01
CC(=O)N(Cc1noc(C)n1)C1CCN(Cc2ccncc2Cl)C1 (stereo not given),-3.16,16.5,-1.3,0.699,-1.95,2.8,12.5,8.22,3.12,12.7,-16
O=C(N1CCCC1)N1CCN(CC2CC2)c2ncccc2C1,-3.07,5.33,8.78,-0.324,-6.69,7.69,21.8,10.6,4.25,1.28,-4.2
Cc1ccc(C(=O)N(C)Cc2cscn2)c(=O)[nH]1,-6.94,15.8,-3.33,3.04,2.24,1.18,4.31,1.38,4.25,2.6,-6.33
